Counter-ions that a name gives are not always drawn. ± gives the standard deviation of the averaged measurements.
Tests used:
Experiment in all cases: cell viability (% of vehicle); higher = less cytotoxic
HCI01 [1] = cells of a triple-negative basal-like breast cancer xenograft; settings: 1 µM; 72 h
UCD52 [2] = cells of a triple-negative basal-like breast cancer xenograft; settings: 1 µM; 72 h
WHIM2 [3] = cells of a triple-negative basal-like breast cancer xenograft; settings: 1 µM; 72 h
WHIM30 [4] = cells of a triple-negative basal-like breast cancer xenograft; settings: 1 µM; 72 h
HCI01 [5] = settings: 10 µM; 72 h
HCI03 = cells of an ER-positive luminal breast cancer xenograft; settings: 10 µM; 72 h
HCI09 = cells of a triple-negative luminal androgen receptor type breast cancer xenograft; settings: 10 µM; 72 h
HCI11 = cells of an ER-positive luminal breast cancer xenograft; settings: 10 µM; 72 h
HCI13 = cells of an ER-positive luminal breast cancer xenograft; settings: 10 µM; 72 h
HCI16 = cells of a triple-negative basal-like breast cancer xenograft; settings: 10 µM; 72 h
UCD52 [6] = settings: 10 µM; 72 h
WHIM2 [7] = settings: 10 µM; 72 h
WHIM30 [8] = settings: 10 µM; 72 h

| Structure (SMILES) | cell viability (HCI01 [1]) | cell viability (UCD52 [2]) | cell viability (WHIM2 [3]) | cell viability (WHIM30 [4]) | cell viability (HCI01 [5]) | cell viability (HCI03) | cell viability (HCI09) | cell viability (HCI11) | cell viability (HCI13) | cell viability (HCI16) | cell viability (UCD52 [6]) | cell viability (WHIM2 [7]) | cell viability (WHIM30 [8]) |
| --- | --- | --- | --- | --- | --- | --- | --- | --- | --- | --- | --- | --- | --- |
| Nc1c(CC(=O)[O-])cccc1C(=O)c1ccccc1.O.[Na+] [Amfenac Sodium Monohydrate] | 97.6 | 93 | 115 | 99.5 | 56.6 ± 53 | 102 | 92.4 ± 14 | 92.6 | 114 ± 16 | 104 | 62.1 ± 8.9 | 82.7 ± 3.5 | 90.11 ± 0.73 |
| C=C(c1ccc(C(=O)O)cc1)c1cc2c(cc1C)C(C)(C)CCC2(C)C [Bexarotene] | 106 | 107 | 91.9 | 142 | 60.2 ± 32 | 85.9 | 98.5 ± 3.8 | 100 | 54.3 ± 2.4 | 84.7 | 98 ± 14 | 44.8 ± 14 | 93.8 ± 4.4 |
| COc1nc2ccc(Br)cc2cc1[C@@H](c1ccccc1)[C@@](O)(CCN(C)C)c1cccc2ccccc12 [Bedaquiline fumarate] | 90.7 | 108 | 97.8 | 99.8 | 79.1 ± 18 | 75.7 | 64.5 ± 22 | 80.3 | 116.1 ± 1.1 | 87 | 42.6 ± 0.72 | 48.7 ± 2.1 | 70 ± 2.9 |
| CC1=CC(=O)c2ccccc2C1=O [Menadione] | 98.6 | 94.2 | 105 | 98.2 | 61.6 ± 55 | 51.9 | 31.3 ± 7.9 | 30.5 | 57.3 ± 4.9 | 57.6 | 30.5 ± 2.1 | 44.1 ± 10 | 138 ± 14 |
| CS(=O)(=O)CCNCc1ccc(-c2ccc3ncnc(Nc4ccc(OCc5cccc(F)c5)c(Cl)c4)c3c2)o1.Cc1ccc(S(=O)(=O)O)cc1.Cc1ccc(S(=O)(=O)O)cc1 [Lapatinib Ditosylate] | 71.7 | 57.1 | 56.2 | 61.1 | 49.51 ± 0.1 | 45.4 | 36.3 ± 18 | 67.8 | 42.39 ± 0.3 | 61.8 | 28.1 ± 1.9 | 37.7 ± 3 | 47.4 ± 4 |
| N.N.O=C([O-])C1(C(=O)[O-])CCC1.[Pt+2] [Carboplatin] | 87.9 | 80.1 | 99.9 | 77 | 82.1 ± 6.4 | 82.7 | 91.7 ± 4 | 86.4 | 86.87 ± 0.21 | 51 | 39.6 ± 6.8 | 84.8 ± 13 | 89 ± 5.5 |
| Cl.Nc1ccn(C2OC(CO)C(O)C2O)c(=O)n1 (stereo not given) [Cytarabine hydrochloride] | 71.5 | 114 | 86.3 | 90.1 | 75.2 ± 11 | 105 | 122 ± 36 | 147 | 61.5 ± 3.5 | 73.9 | 105 ± 5.7 | 58 ± 8.3 | 81.1 ± 11 |
| Nc1ccn(C2OC(CO)C(O)C2O)c(=O)n1 (stereo not given) [Cytarabine] | 75 | 106 | 87.1 | 80.9 | 65 ± 1.2 | 101 | 94.2 ± 1.1 | 136 | 76.4 ± 11 | 83.3 | 91.4 ± 17 | 58.4 ± 8.6 | 86.07 ± 0.15 |
| C#Cc1cccc(Nc2ncnc3cc(OCCOC)c(OCCOC)cc23)c1.Cl [Erlotinib Hydrochloride] | 63.1 | 68.3 | 50.1 | 80.5 | 75.1 ± 35 | 50 | 59 ± 12 | 104 | 69.8 ± 5.8 | 100 | 52.4 ± 1.8 | 48 ± 8.3 | 84.5 ± 5.2 |
| CC[C@@H]1/C=C(\C)C[C@H](C)C[C@H](OC)[C@H]2O[C@@](O)(C(=O)C(=O)N3CCCC[C@H]3C(=O)O[C@H](/C(C)=C/[C@@H]3CC[C@H](Cl)[C@H](OC)C3)[C@H](C)[C@@H](O)CC1=O)[C@H](C)C[C@@H]2OC [Pimecrolimus] | 102 | 89 | 82.4 | 86 | 71.4 ± 29 | 65.3 | 29.4 ± 5.2 | 76.9 | 56.5 ± 5.4 | 71.1 | 43.9 ± 8 | 62.5 ± 15 | 87.7 ± 14 |
| COc1cc(C(=O)O)ccc1NC(=O)C1NC(CC(C)(C)C)C(C#N)(c2ccc(Cl)cc2F)C1c1cccc(Cl)c1F (stereo not given) | 95.1 | 89.1 | 99.1 | 91.3 | 63.9 ± 30 | 143 | 37.1 ± 9.3 | 118 | 60.9 ± 7.6 | 97.1 | 101 ± 6.1 | 44.9 ± 8.6 | 102 ± 14 |
| CNC(=O)c1cc(Oc2ccc(NC(=O)Nc3ccc(Cl)c(C(F)(F)F)c3)c(F)c2)ccn1 [Regorafenib] | 103 | 80.7 | 99.6 | 89.9 | 22.5 ± 4.2 | 48 | 13.2 ± 3.8 | 43.5 | 83.1 ± 5.7 | 39.7 | 117 ± 4.5 | 30.6 ± 7.5 | 44.9 ± 1.4 |
| CC1CC(=O)NN=C1c1ccc(NN=C(C#N)C#N)cc1 (stereo not given) [Levosimendan] | 89.2 | 95.2 | 114 | 96.7 | 50.6 ± 31 | 183 | 51.9 ± 30 | 139 | 145 ± 28 | 82.2 | 51.1 ± 2.5 | 47.8 ± 9.7 | 86.7 ± 2.7 |
| Cc1c(-c2ccc(O)cc2)n(Cc2ccc(OCCN3CCCCCC3)cc2)c2ccc(O)cc12.Cl [Bazedoxifene HCl] | 120 | 94.2 | 89.7 | 91.6 | 56.4 ± 32 | 41.6 | 21.6 ± 0.65 | 73.9 | 38 ± 6.1 | 114 | 45.6 ± 2.9 | 53.2 ± 6.3 | 83.1 ± 1.6 |
| CC(Oc1cc(-c2cnn(C3CCNCC3)c2)cnc1N)c1c(Cl)ccc(F)c1Cl [(R)-Crizotinib] | 154 | 67.6 | 106 | 95.7 | 60 ± 23 | 135 | 24.8 ± 3.8 | 89.6 | 141.8 ± 0.89 | 41.9 | 23.1 ± 3.7 | 39.3 ± 3.3 | 125 ± 27 |
| O=C(c1ccc(F)c(F)c1Nc1ccc(I)cc1F)N1CC(O)(C2CCCCN2)C1 (stereo not given) [Cobimetinib] | 74.9 | 52.9 | 58.8 | 59.8 | 76.8 ± 21 | 80.6 | 64.7 ± 24 | 82.8 | 74.8 ± 0.28 | 63.2 | 42.65 ± 0.23 | 48.9 ± 3.3 | 78.2 ± 2.8 |
| O=C(O)c1cc(O)c(O)c(O)c1 [Gallic acid] | 96.4 | 97.1 | 82.1 | 102 | 77.5 ± 0.96 | 107 | 90.8 ± 9.4 | 54.3 | 105 ± 7.6 | 126 | 91.2 ± 8.8 | 58 ± 13 | 84.5 ± 8.9 |
| CC(C)C[C@H](NC(=O)[C@H](Cc1ccccc1)NC(=O)c1cnccn1)B(O)O [Bortezomib] | 32.8 | 21.6 | 24.9 | 24 |  |  |  |  |  |  |  |  |  |
| Clc1ccc(C(Cn2ccnc2)OCc2ccc(Sc3ccccc3)cc2)c(Cl)c1.O=[N+]([O-])O (stereo not given) [Fenticonazole Nitrate] | 89.6 | 92.5 | 107 | 91.5 | 40.8 ± 0.92 | 96.9 | 19.2 ± 2.4 | 74.8 | 44.74 ± 0.32 | 105 | 59.12 ± 0.32 | 40.7 ± 11 | 91.8 ± 8.3 |
| CC(C)c1nc(CN(C)C(=O)NC(C(=O)NC(Cc2ccccc2)CC(O)C(Cc2ccccc2)NC(=O)OCc2cncs2)C(C)C)cs1 (stereo not given) [Ritonavir] | 88.2 | 82.1 | 88.4 | 91.1 | 72 ± 3.7 | 98 | 48.2 ± 0.57 | 83.6 | 57.8 ± 3.3 | 96.1 | 41.5 ± 0.54 | 62.6 ± 2.7 | 82 ± 16 |
| CC(C)(C)Cn1c(N)nc2ccc(-c3[nH]c(C(C)(C)C)nc3-c3ccc(F)cc3)nc21.CS(=O)(=O)O.CS(=O)(=O)O | 67.7 | 46.4 | 65.4 | 61.1 | 58.4 ± 4.5 | 54.2 | 36.8 ± 15 | 81 | 58.7 ± 0.99 | 72.3 | 36.7 ± 1.6 | 39.5 ± 3.9 | 64.2 ± 9.7 |
| CCCCCCCCOc1ccccc1C(=O)Nc1ccc(C(=O)OCC[N+](C)(CC)CC)cc1.[Br-] [Otilonium Bromide] | 91.3 | 100 | 105 | 90.7 | 51.9 ± 1.6 | 110 | 37.4 ± 9.3 | 77.9 | 42.9 ± 2.6 | 81.7 | 63.47 ± 0.62 | 37.7 ± 9.5 | 98.3 ± 10 |
| COC1=C(OC)C(=O)C(CCCCCCCCCCO)=C(C)C1=O [Idebenone] | 91.1 | 90.2 | 107 | 94.5 | 34 ± 2.8 | 107 | 39.1 ± 18 | 87.2 | 92.2 ± 61 | 104 | 78.2 ± 6.6 | 78.4 ± 30 | 51.9 ± 20 |
| C#Cc1cccc(Nc2ncnc3cc(OCCOC)c(OCCOC)cc23)c1 [Erlotinib] | 62.6 | 59.8 | 53.7 | 65 | 79.4 ± 26 | 73.6 | 63.7 ± 8.2 | 74.2 | 72.7 ± 3.5 | 81.1 | 67.82 ± 0.58 | 47.9 ± 9 | 107 ± 4.9 |
| CC1(C)Cc2c(-c3ccccc3)c(-c3ccc(Cl)cc3)c(CC(=O)O)n2C1 [Licofelone] | 125 | 103 | 90.3 | 97.1 | 46.1 ± 16 | 99.4 | 31.5 ± 2.2 | 90.2 | 84.6 ± 0.91 | 89.5 | 86.3 ± 4 | 47.3 ± 7 | 88.4 ± 11 |
| CN1CCCC1CCOC(C)(c1ccccc1)c1ccc(Cl)cc1.O=C(O)C=CC(=O)O (stereo not given) [Clemastine Fumarate] | 98.5 | 85.8 | 103 | 78.8 | 95.7 ± 30 | 79.3 | 52.8 ± 36 | 69.2 | 136 ± 24 | 74.4 | 36.5 ± 3.4 | 37.8 ± 3 | 104 ± 10 |
| Cl.O.O=C1Cc2cc(CCN3CCN(c4nsc5ccccc45)CC3)c(Cl)cc2N1 [Ziprasidone hydrochloride monohydrate] | 88.5 | 94.7 | 94.5 | 94.6 | 33.4 ± 14 | 64.9 | 21.8 ± 4.9 | 36 | 47.8 ± 5.2 | 27.2 | 25 ± 1.1 | 35.8 ± 1.7 | 35.7 ± 5.9 |
| C=C1C(=CC=C2CCCC3(C)C2CCC3C(C)C=CC(C)C(C)C)CC(O)CC1O (stereo not given) [Doxercalciferol] | 75.3 | 63.6 | 61.8 | 93.1 | 39.4 ± 14 | 137 | 26.4 ± 8.6 | 75.3 | 52.8 ± 3 | 106 | 54.8 ± 6.5 | 50.8 ± 12 | 180 ± 17 |

— the supplement of paper PMC6992640
